This note sets out measurements from PubChem BioAssay (EPA / NIEHS).

The source made the active and inactive calls. The calls were made as follows: active = hit-call score of the fitted dose curve at least 0.9, where 1 is the maximum; inactive = score below 0.9.

Read-out in one experiment: Interleukin 6 Receptor (IL6R), IL6R (gene 3570)
As to the kind of experiment: LTEA_HepaRG_IL6R: Life Technologies and Expression Analysis (LTEA) Assay for Interleukin 6 Receptor (IL6R) using HepaRG (AID 2283510).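 As to AC50: differentiated human HepaRG liver cells in serum-free induction medium; TaqMan qRT-PCR signal normalized to ACTB GAPDH and POLR2A housekeeping genes.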 To be noted: mRNA level, 48 h; actives raise or lower the signal. Summed up: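 Cells were thawed, plated and cultured 48 h, then medium was changed to serum-free induction medium. Chemicals were added in duplicate (100 uM top, half-log steps, 0.5% DMSO) for 48 h. Lysates were analyzed by qRT-PCR for IL6R expression.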
Turning to `Cn1cnc([N+](=O)[O-])c1Sc1ncnc2nc[nH]c12`, the call was inactive.

`COc1ccc2sc(C(=O)Nc3nnn[nH]3)c(OC(C)C)c2c1`: the compound was called inactive.

With `CN(C)c1ccc(Cc2ccc(N(C)C)cc2)cc1`, the result was inactive.

In the case of `Nc1nc2ncc(CNc3ccc(C(=O)N[C@@H](CCC(=O)O)C(=O)O)cc3)nc2c(=O)[nH]1`, the outcome was inactive.

With `CC(C)=CCC/C(C)=C\CO`, the compound was called inactive.

In the case of `CCOCCOCCOCCO`, the compound was classed as inactive.

For `CC/C(=C\C(=N/O)C(N)=O)C(C)[N+](=O)[O-]` (stereo not drawn), the outcome was inactive.

As to `CCOC(=O)COc1ccc2c(c1)CC(NCC(O)c1cccc(Cl)c1)CC2` (stereo not drawn), the compound was called inactive.

Take `CC(C)=CCC/C(C)=C/CO`: the result was inactive.

Consider `CC(C)(O)c1coc(S(=O)(=O)NC(=O)Nc2c3c(cc4c2CCC4)CCC3)c1`, for which the compound was called inactive.

As for `CC1=CC(=O)CC(C)(C)C1`, the outcome was inactive.

With `CCCCCCc1ccc(O)cc1O`, the result was inactive.

As to `CC(C)CCO`, the outcome was inactive.

In the case of `CC[C@H](C)C(=O)O[C@H]1C[C@@H](C)C=C2C=C[C@H](C)[C@H](CC[C@@H]3C[C@@H](O)CC(=O)O3)[C@H]21`, the result was inactive.

Turning to `CC1(C)C(=O)N(Br)C(=O)N1Br`, the compound was classed as inactive.

On to `CCCN(C1CCN(C(=O)C2CCNCC2)CC1)[C@@H]1CCc2ccc(OC)cc2C1`, for which the AC50 (usually the concentration giving half of the maximal activity seen) was 50 µM (active).

Regarding `CCOc1cccc(-n2cc(C(=O)N3CCN(c4cc(C(=O)O)c5ccccc5c4)CC3)nc2-c2ccc(C)cc2)c1`, the AC50 was 68.9 µM (active).

Turning to `Cc1ccc(O)cc1`, the outcome was inactive.

Consider `CC[C@H]1OC(=O)[C@H](C)[C@@H](O[C@H]2C[C@@](C)(OC)[C@@H](O)[C@H](C)O2)[C@H](C)[C@@H](O[C@@H]2O[C@H](C)C[C@H](N(C)C)[C@H]2O)[C@](C)(O)C[C@@H](C)C(=O)[C@H](C)[C@@H](O)[C@]1(C)O`, for which the result was inactive.

As to `NC(=O)NO`, the call was inactive.

Take `C1=CCCC=CCCC=CCC1`: the compound was classed as inactive.

As to `CC(O)CN(CCN(CC(C)O)CC(C)O)CC(C)O` (stereo not drawn), the compound was classed as inactive.

In the case of `Cn1c(=O)cc(Oc2ccc(F)cc2F)c2cnc(NCC(C)(C)O)nc21`, the outcome was inactive.

In the case of `CCCC(=O)OCC`, the call was inactive.

For the compound `C=CC(=C)CCC=C(C)C`, the compound was classed as inactive.

As for `O=C1CCC(N2C(=O)c3ccccc3C2=O)C(=O)N1` (stereo not drawn), the call was inactive.

`O=C(O)c1cc(N=Nc2ccc(S(=O)(=O)Nc3ccccn3)cc2)ccc1O`: the result was inactive.

In the case of `CCCCCCCCCCCCCCCO`, the compound was classed as inactive.

`CC(=O)c1ccc2c(c1)[C@H](NC(=O)c1ccc(F)cc1)[C@@H](O)C(C)(C)O2`: the result was inactive.

Read-out in the next experiment: Potassium channel subfamily K member 1 (KCNK1), KCNK1 (gene 3775)
As to the kind of experiment: LTEA_HepaRG_KCNK1: Life Technologies and Expression Analysis (LTEA) Assay for Potassium channel subfamily K member 1 (KCNK1) using HepaRG (AID 2283511). To be noted: mRNA level, 48 h; actives raise or lower the signal. Summed up:
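Human HepaRG cultures receive test chemicals for 48 h in 0.5% DMSO, top concentration 100 uM with half-log dilutions. Induction or suppression of KCNK1 mRNA relative to DMSO is derived by bidirectional fitting of qRT-PCR data.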
`Cn1cnc([N+](=O)[O-])c1Sc1ncnc2nc[nH]c12`: the AC50 was 4.15 µM (active).

On to `COc1ccc2sc(C(=O)Nc3nnn[nH]3)c(OC(C)C)c2c1`, for which the AC50 was 28.1 µM (active).

Regarding `CN(C)c1ccc(Cc2ccc(N(C)C)cc2)cc1`, the compound was called inactive.

Turning to `Nc1nc2ncc(CNc3ccc(C(=O)N[C@@H](CCC(=O)O)C(=O)O)cc3)nc2c(=O)[nH]1`, the compound was called inactive.

Consider `CC(C)=CCC/C(C)=C\CO`, for which the compound was classed as inactive.

In the case of `CCOCCOCCOCCO`, the call was inactive.

For the compound `CC/C(=C\C(=N/O)C(N)=O)C(C)[N+](=O)[O-]` (stereo not drawn), the result was inactive.

For the compound `CCOC(=O)COc1ccc2c(c1)CC(NCC(O)c1cccc(Cl)c1)CC2` (stereo not drawn), the result was inactive.

As to `CC(C)=CCC/C(C)=C/CO`, the compound was classed as inactive.

Turning to `CC(C)(O)c1coc(S(=O)(=O)NC(=O)Nc2c3c(cc4c2CCC4)CCC3)c1`, the compound was called inactive.

In the case of `CC1=CC(=O)CC(C)(C)C1`, the compound was called inactive.

`CCCCCCc1ccc(O)cc1O`: the result was inactive.

Regarding `CC(C)CCO`, the call was inactive.

For `CC1(C)C(=O)N(Br)C(=O)N1Br`, the compound was called inactive.

`CCCN(C1CCN(C(=O)C2CCNCC2)CC1)[C@@H]1CCc2ccc(OC)cc2C1`: the call was inactive.

Consider `CCOc1cccc(-n2cc(C(=O)N3CCN(c4cc(C(=O)O)c5ccccc5c4)CC3)nc2-c2ccc(C)cc2)c1`, for which the compound was called inactive.

Regarding `Cc1ccc(O)cc1`, the call was inactive.

For the compound `CC[C@H]1OC(=O)[C@H](C)[C@@H](O[C@H]2C[C@@](C)(OC)[C@@H](O)[C@H](C)O2)[C@H](C)[C@@H](O[C@@H]2O[C@H](C)C[C@H](N(C)C)[C@H]2O)[C@](C)(O)C[C@@H](C)C(=O)[C@H](C)[C@@H](O)[C@]1(C)O`, the compound was called inactive.

In the case of `Fc1ccccc1[C@@H](F)COC1CCC(Nc2ncnc3[nH]ncc23)CC1` (stereo partly drawn), the outcome was inactive.

For the compound `NC(=O)NO`, the result was inactive.

On to `C1=CCCC=CCCC=CCC1`, for which the compound was called inactive.

As for `CC(O)CN(CCN(CC(C)O)CC(C)O)CC(C)O` (stereo not drawn), the outcome was inactive.

As to `Cn1c(=O)cc(Oc2ccc(F)cc2F)c2cnc(NCC(C)(C)O)nc21`, the result was inactive.

Take `CCCC(=O)OCC`: the outcome was inactive.

Consider `C=CC(=C)CCC=C(C)C`, for which the call was inactive.

As to `O=C1CCC(N2C(=O)c3ccccc3C2=O)C(=O)N1` (stereo not drawn), the outcome was inactive.

Consider `O=C(O)c1cc(N=Nc2ccc(S(=O)(=O)Nc3ccccn3)cc2)ccc1O`, for which the outcome was inactive.

`CCCCCCCCCCCCCCCO`: the outcome was inactive.

As for `CC(=O)c1ccc2c(c1)[C@H](NC(=O)c1ccc(F)cc1)[C@@H](O)C(C)(C)O2`, the compound was classed as inactive.

Read-out in the next experiment: Keratin 19 (KRT19), KRT19 (gene 3880)
As to the kind of experiment: LTEA_HepaRG_KRT19: Life Technologies and Expression Analysis (LTEA) Assay for Keratin 19 (KRT19) using HepaRG (AID 2283512). Conditions: mRNA level, 48 h; actives raise or lower the signal. In outline:
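KRT19 transcript measured by TaqMan qRT-PCR, referenced to three housekeeping genes, after HepaRG cells received test chemicals for 48 h. Eight half-log concentrations, top 100 uM, 0.5% DMSO vehicle; increases and decreases both fitted.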
For `Cn1cnc([N+](=O)[O-])c1Sc1ncnc2nc[nH]c12`, the half-maximal activity concentration (AC50) is 5.94 µM (active).

`COc1ccc2sc(C(=O)Nc3nnn[nH]3)c(OC(C)C)c2c1`: the compound was classed as inactive.

As for `CN(C)c1ccc(Cc2ccc(N(C)C)cc2)cc1`, the AC50 was 40.8 µM (active).

Regarding `Nc1nc2ncc(CNc3ccc(C(=O)N[C@@H](CCC(=O)O)C(=O)O)cc3)nc2c(=O)[nH]1`, the compound was called inactive.

With `CC(C)=CCC/C(C)=C\CO`, the result was inactive.

Take `CCOCCOCCOCCO`: the compound was called inactive.

As to `CC/C(=C\C(=N/O)C(N)=O)C(C)[N+](=O)[O-]` (stereo not drawn), the compound was called inactive.

`CCOC(=O)COc1ccc2c(c1)CC(NCC(O)c1cccc(Cl)c1)CC2` (stereo not drawn): the AC50 was 2.77 µM (active).

`CC(C)=CCC/C(C)=C/CO`: the outcome was inactive.

For `CC(C)(O)c1coc(S(=O)(=O)NC(=O)Nc2c3c(cc4c2CCC4)CCC3)c1`, the result was inactive.

Turning to `CC1=CC(=O)CC(C)(C)C1`, the result was inactive.

`CCCCCCc1ccc(O)cc1O`: the call was inactive.

As for `CC(C)CCO`, the compound was called inactive.

For `CC[C@H](C)C(=O)O[C@H]1C[C@@H](C)C=C2C=C[C@H](C)[C@H](CC[C@@H]3C[C@@H](O)CC(=O)O3)[C@H]21`, the compound was classed as inactive.

On to `CC1(C)C(=O)N(Br)C(=O)N1Br`, for which the outcome was inactive.

Turning to `CCCN(C1CCN(C(=O)C2CCNCC2)CC1)[C@@H]1CCc2ccc(OC)cc2C1`, the half-maximal activity concentration (AC50) is 13.6 µM (active).

As for `CCOc1cccc(-n2cc(C(=O)N3CCN(c4cc(C(=O)O)c5ccccc5c4)CC3)nc2-c2ccc(C)cc2)c1`, the half-maximal activity concentration (AC50) is 16.2 µM (active).

As for `Cc1ccc(O)cc1`, the result was inactive.

For the compound `CC[C@H]1OC(=O)[C@H](C)[C@@H](O[C@H]2C[C@@](C)(OC)[C@@H](O)[C@H](C)O2)[C@H](C)[C@@H](O[C@@H]2O[C@H](C)C[C@H](N(C)C)[C@H]2O)[C@](C)(O)C[C@@H](C)C(=O)[C@H](C)[C@@H](O)[C@]1(C)O`, the compound was classed as inactive.

Consider `Fc1ccccc1[C@@H](F)COC1CCC(Nc2ncnc3[nH]ncc23)CC1` (stereo partly drawn), for which the AC50 was 12.6 µM (active).

With `NC(=O)NO`, the outcome was inactive.

For `C1=CCCC=CCCC=CCC1`, the outcome was inactive.

Regarding `CC(O)CN(CCN(CC(C)O)CC(C)O)CC(C)O` (stereo not drawn), the outcome was inactive.

As for `Cn1c(=O)cc(Oc2ccc(F)cc2F)c2cnc(NCC(C)(C)O)nc21`, the AC50 is 18.3 µM (active).

Take `CCCC(=O)OCC`: the outcome was inactive.

For the compound `C=CC(=C)CCC=C(C)C`, the outcome was inactive.

In the case of `O=C1CCC(N2C(=O)c3ccccc3C2=O)C(=O)N1` (stereo not drawn), the call was inactive.

With `O=C(O)c1cc(N=Nc2ccc(S(=O)(=O)Nc3ccccn3)cc2)ccc1O`, the call was inactive.

For `CCCCCCCCCCCCCCCO`, the call was inactive.

With `CC(=O)c1ccc2c(c1)[C@H](NC(=O)c1ccc(F)cc1)[C@@H](O)C(C)(C)O2`, the outcome was inactive.
